Data: PubChem BioAssay (EPA / NIEHS)
Inconclusive results are not listed. Activity calls are given as the source filed them. Rule for the calls: active = hit-call score of the fitted dose curve at least 0.9, where 1 is the maximum; inconclusive = response in the unintended direction; inactive = score below 0.9.

Biological target: Estrogen receptor (Homo sapiens) (UniProt P03372)
Experiment: NVS_NR_hER: NovaScreen (NVS) Nuclear Receptor Binding Assay for human Estrogen Receptor (ER) (AID 2283348)
Experimental: NVS_NR_hER is a biochemical, single-readout assay that uses extracted gene-proteins from MCF7 in a cell-free assay. Measurements were taken 18 hours after chemical dosing in a 96-well plate.NVS_NR_hER is one of one assay component(s) measured or calculated from the NVS_NR_hER assay. It is designed to make measurements of radioligand binding, a form of binding reporter, as detected with scintillation counting signals by Lysate-based radiodetection technology.Data from the assay component NVS_NR_hER was analyzed into 1 assay endpoint. This assay endpoint, NVS_NR_hER, was analyzed in the positive analysis fitting direction relative to DMSO as the negative control and baseline of activity. Using a type of binding reporter, loss-of-signal activity can be used to understand changes in the binding as they relate to the gene ESR1. Furthermore, this assay endpoint can be referred to as a primary readout, because the performed assay has only produced 1 assay endpoint. To generalize the intended target to other relatable targets, this assay endpoint is annotated to the nuclear receptor intended target family, where the subfamily is steroidal.
Binding assays used specific radioligands (tritiated, iodinated) with non-radioactive competitive displacement ligands in agonist or antagonist protocols (as indicated) and various reference compounds and inhibitors to titrate specific binding to receptors and transporters. Most enzyme assays (CYPs, kinases, phosphatases, proteases, HDACs) used recombinant protein and specific substrates (fluorescence mostly, some colorimetric and radioactive) and inhibitors, followed by a biochemical separation of substrate and product. All assays for the biochemical HTS were initially run in duplicate at a single concentration (10 uM for CYP450 assays and 25 uM for all others). […] Each assay was run with positive and negative controls, and concurrent controls on every plate. The follow-up (secondary) screen tested active chemical-pairs in concentration series, as well as a few additional assays not tested in the primary screen, some selected negative inactives, and several cases re-run in the concentration series for confirmatory purposes.

Estrogen receptor (Homo sapiens), sequence (P03372 whole entry, looked up): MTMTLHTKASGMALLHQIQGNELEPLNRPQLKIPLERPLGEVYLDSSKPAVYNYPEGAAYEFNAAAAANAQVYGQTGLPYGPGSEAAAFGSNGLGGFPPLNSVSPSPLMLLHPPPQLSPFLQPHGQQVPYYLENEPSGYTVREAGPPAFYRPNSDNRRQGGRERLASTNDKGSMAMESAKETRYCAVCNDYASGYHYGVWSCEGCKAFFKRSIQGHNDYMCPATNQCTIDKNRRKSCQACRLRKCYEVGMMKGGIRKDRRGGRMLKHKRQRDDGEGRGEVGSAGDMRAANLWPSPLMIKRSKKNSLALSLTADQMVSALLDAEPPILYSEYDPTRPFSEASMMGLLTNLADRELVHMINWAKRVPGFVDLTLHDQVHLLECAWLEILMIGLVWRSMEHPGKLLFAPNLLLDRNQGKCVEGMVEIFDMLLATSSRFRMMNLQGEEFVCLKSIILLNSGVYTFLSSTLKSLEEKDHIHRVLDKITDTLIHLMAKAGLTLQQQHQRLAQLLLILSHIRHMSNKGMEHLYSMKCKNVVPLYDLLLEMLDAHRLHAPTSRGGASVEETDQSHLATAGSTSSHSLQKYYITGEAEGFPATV

outcome, inactive:
C=CCCCCCCCCC(=O)O, CCOC(=O)COc1ccc2c(c1)CC(NCC(O)c1cccc(Cl)c1)CC2 (configuration not stated), Cn1c(=O)cc(Oc2ccc(F)cc2F)c2cnc(NCC(C)(C)O)nc21, CCC(C)(C)C(=O)O[C@H]1C[C@@H](C)C=C2C=C[C@H](C)[C@H](CC[C@@H]3C[C@@H](O)CC(=O)O3)[C@H]21, Cn1cnc([N+](=O)[O-])c1Sc1ncnc2nc[nH]c12, CC[C@H]1CC[C@H](NCc2cc3c(cc2OC)[C@H]2C[C@H]2C(=O)N3C)[C@H](c2ccccc2)N1, CC(C)=CCCC(C)=CC=O, COc1ccc2sc(C(=O)Nc3nnn[nH]3)c(OC(C)C)c2c1, Nc1ccc(Nc2ccccc2)cc1, COc1cccc(-c2ccc(/C=C\CN3CCCCCC3)cc2Cl)c1, O=P(OC(CCl)CCl)(OC(CCl)CCl)OC(CCl)CCl, CC(C)=CCCC(C)CCO (configuration not stated)
